# Test results: article PMC7862700, “An all-to-all approach to the identification of sequence-specific readers for epigenetic DNA modifications on cytosine”
# Key:
# Test in all cases: DAPPL (digital affinity profiling via proximity ligation, sequencing); 10 mM Tris-HCl pH 7.5, 50 mM NaCl, 1 mM DTT, 4% glycerol, room temperature, 30 min; GST-TFs on glutathione beads, 16-mer random dsDNA library, 0.1% formaldehyde crosslink after washing; high values mean tight binding
# Conditions in all cases: protein: recombinant; tags: N-terminal GST; dsDNA, one strand shown
# [1] = biological target: T1, ERF (Homo sapiens, UniProt P50548 1-548)
# T1 sequence: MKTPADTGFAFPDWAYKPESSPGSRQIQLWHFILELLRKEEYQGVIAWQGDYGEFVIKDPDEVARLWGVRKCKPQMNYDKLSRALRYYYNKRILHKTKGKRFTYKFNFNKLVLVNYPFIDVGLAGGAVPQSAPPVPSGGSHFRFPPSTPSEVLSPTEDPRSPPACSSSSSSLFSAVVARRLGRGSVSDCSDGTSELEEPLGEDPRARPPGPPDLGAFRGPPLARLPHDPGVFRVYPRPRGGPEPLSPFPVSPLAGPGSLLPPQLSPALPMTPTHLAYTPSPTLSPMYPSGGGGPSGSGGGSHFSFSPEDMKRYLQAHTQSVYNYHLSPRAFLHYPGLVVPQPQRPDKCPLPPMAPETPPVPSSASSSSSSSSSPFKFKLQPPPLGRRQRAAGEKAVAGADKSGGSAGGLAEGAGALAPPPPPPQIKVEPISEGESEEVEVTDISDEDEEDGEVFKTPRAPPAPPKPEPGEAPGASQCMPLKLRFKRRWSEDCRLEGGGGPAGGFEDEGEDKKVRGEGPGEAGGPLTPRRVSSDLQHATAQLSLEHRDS
# Outline: (§1)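 Human transcription factors were made in yeast as GST fusions, captured on glutathione beads and barcoded with DNA. With a tag-only sample included, the pool was incubated with 200 nmole of a random double-stranded 16-mer DNA library in Tris/NaCl/DTT/glycerol buffer at room temperature for 30 min, then crosslinked with 0.1% formaldehyde after washing, ligated by proximity, amplified and sequenced. For binding signal, each hexamer's read frequency for a factor is divided by its frequency for the tag-only sample.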
# [2] = biological target: T2, ETV3L (Homo sapiens, UniProt Q6ZN32 1-361)
# T2 sequence: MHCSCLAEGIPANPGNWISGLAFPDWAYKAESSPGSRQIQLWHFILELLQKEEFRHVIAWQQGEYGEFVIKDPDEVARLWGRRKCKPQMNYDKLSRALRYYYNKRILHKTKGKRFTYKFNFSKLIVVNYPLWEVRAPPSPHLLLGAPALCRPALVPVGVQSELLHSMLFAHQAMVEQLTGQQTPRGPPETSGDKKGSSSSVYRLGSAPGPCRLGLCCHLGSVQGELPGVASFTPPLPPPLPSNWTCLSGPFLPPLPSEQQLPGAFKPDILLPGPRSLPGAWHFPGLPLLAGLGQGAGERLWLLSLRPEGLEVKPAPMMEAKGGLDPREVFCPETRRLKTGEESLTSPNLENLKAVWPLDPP
# Outline: as §1
# [3] = biological target: T3, ETS2 (Homo sapiens, UniProt P15036 1-469)
# T3 sequence: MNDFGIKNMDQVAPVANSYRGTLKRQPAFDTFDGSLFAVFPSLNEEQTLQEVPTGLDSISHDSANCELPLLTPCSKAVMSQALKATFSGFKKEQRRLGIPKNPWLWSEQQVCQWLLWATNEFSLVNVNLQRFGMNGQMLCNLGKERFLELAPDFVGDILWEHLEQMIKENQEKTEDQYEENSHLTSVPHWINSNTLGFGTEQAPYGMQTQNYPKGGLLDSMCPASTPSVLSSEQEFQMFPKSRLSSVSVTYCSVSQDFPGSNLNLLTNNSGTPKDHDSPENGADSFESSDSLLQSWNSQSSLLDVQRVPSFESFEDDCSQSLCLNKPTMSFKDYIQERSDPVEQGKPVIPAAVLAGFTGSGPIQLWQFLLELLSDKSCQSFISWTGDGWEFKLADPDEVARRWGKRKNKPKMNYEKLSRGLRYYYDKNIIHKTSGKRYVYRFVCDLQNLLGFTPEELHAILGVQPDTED
# Outline: as §1
# [4] = biological target: T4, SPDEF (Homo sapiens, UniProt O95238 1-335)
# T4 sequence: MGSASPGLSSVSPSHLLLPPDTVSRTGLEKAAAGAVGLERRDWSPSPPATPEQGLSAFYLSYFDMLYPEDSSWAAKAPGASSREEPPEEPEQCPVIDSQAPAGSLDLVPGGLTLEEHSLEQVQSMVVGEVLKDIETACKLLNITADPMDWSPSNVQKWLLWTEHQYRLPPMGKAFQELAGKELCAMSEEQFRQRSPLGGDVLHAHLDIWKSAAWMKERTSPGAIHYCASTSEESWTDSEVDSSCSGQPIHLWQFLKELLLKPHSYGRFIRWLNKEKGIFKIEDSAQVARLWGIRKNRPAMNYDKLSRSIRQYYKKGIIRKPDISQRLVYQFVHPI
# Outline: as §1
# [5] = biological target: T5, ETV7 (Homo sapiens, UniProt Q9Y603 1-341)
# T5 sequence: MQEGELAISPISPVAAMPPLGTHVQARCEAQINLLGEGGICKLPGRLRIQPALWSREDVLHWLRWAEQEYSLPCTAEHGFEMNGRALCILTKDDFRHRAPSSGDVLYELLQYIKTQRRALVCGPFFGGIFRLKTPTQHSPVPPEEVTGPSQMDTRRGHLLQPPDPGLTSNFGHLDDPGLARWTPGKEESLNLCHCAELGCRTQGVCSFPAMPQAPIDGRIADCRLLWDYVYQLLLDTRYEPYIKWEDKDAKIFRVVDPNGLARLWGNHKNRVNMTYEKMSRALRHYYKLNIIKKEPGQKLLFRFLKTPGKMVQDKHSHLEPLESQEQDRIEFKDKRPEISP
# Outline: as §1
# [6] = biological target: T6, ELF5 (Homo sapiens, UniProt Q9UKW6-2 1-255)
# T6 sequence: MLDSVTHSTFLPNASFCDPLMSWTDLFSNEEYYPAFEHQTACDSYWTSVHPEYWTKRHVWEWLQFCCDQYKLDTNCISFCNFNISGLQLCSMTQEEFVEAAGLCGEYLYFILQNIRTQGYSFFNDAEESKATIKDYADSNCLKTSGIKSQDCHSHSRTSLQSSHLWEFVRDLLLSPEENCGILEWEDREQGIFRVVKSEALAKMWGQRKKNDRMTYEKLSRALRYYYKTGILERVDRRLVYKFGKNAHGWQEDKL
# Outline: as §1
# [7] = biological target: T7, ETV3 (Homo sapiens, UniProt P41162-2 1-143)
# T7 sequence: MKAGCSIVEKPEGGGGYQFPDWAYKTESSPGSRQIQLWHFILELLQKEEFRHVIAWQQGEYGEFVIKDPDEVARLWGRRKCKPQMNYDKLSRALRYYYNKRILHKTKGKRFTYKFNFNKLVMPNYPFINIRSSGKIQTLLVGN
# Outline: as §1
# [8] = biological target: ETV6 (Homo sapiens, UniProt P41212 1-452)
# Chain of ETV6 (P41212 whole entry): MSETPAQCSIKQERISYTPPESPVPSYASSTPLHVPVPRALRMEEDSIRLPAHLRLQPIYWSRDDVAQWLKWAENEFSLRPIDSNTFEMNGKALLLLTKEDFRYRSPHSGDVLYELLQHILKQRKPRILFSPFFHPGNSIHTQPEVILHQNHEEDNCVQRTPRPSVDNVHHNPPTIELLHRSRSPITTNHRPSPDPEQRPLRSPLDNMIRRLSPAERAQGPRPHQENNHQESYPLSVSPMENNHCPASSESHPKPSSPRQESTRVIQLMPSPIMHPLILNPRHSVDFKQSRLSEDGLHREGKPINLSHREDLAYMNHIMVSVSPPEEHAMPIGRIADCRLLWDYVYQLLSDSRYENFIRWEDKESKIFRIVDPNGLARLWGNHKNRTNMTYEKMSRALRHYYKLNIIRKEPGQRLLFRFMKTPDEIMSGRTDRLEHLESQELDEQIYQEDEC
# Outline: as §1
Sequence,binding signal [1],binding signal [2],binding signal [3],binding signal [4],binding signal [5],binding signal [6],binding signal [7],binding signal [8]
TCCTAG,"1.26 fold enrichment (6-mer frequency, TF over GST control)","1.08 fold enrichment (6-mer frequency, TF over GST control)","1.26 fold enrichment (6-mer frequency, TF over GST control)","1.4 fold enrichment (6-mer frequency, TF over GST control)","1.25 fold enrichment (6-mer frequency, TF over GST control)","1.41 fold enrichment (6-mer frequency, TF over GST control)","1.32 fold enrichment (6-mer frequency, TF over GST control)","1.26 fold enrichment (6-mer frequency, TF over GST control)"
ATTCAC,"1.21 fold enrichment (6-mer frequency, TF over GST control)","1.21 fold enrichment (6-mer frequency, TF over GST control)","1.29 fold enrichment (6-mer frequency, TF over GST control)","1.21 fold enrichment (6-mer frequency, TF over GST control)","1.24 fold enrichment (6-mer frequency, TF over GST control)","1.19 fold enrichment (6-mer frequency, TF over GST control)","1.23 fold enrichment (6-mer frequency, TF over GST control)","1.17 fold enrichment (6-mer frequency, TF over GST control)"
ATATCC,"2.67 fold enrichment (6-mer frequency, TF over GST control)","2.57 fold enrichment (6-mer frequency, TF over GST control)","2.76 fold enrichment (6-mer frequency, TF over GST control)","4.48 fold enrichment (6-mer frequency, TF over GST control)","2.25 fold enrichment (6-mer frequency, TF over GST control)","3.58 fold enrichment (6-mer frequency, TF over GST control)","2.89 fold enrichment (6-mer frequency, TF over GST control)","2.64 fold enrichment (6-mer frequency, TF over GST control)"
TATTTG,"1.34 fold enrichment (6-mer frequency, TF over GST control)","1.47 fold enrichment (6-mer frequency, TF over GST control)","1.41 fold enrichment (6-mer frequency, TF over GST control)","1.32 fold enrichment (6-mer frequency, TF over GST control)","1.52 fold enrichment (6-mer frequency, TF over GST control)","1.4 fold enrichment (6-mer frequency, TF over GST control)","1.47 fold enrichment (6-mer frequency, TF over GST control)","1.45 fold enrichment (6-mer frequency, TF over GST control)"
GCTTGC,"1.24 fold enrichment (6-mer frequency, TF over GST control)","1.29 fold enrichment (6-mer frequency, TF over GST control)","1.24 fold enrichment (6-mer frequency, TF over GST control)","1.22 fold enrichment (6-mer frequency, TF over GST control)","1.21 fold enrichment (6-mer frequency, TF over GST control)","1.03 fold enrichment (6-mer frequency, TF over GST control)","1.19 fold enrichment (6-mer frequency, TF over GST control)","1.15 fold enrichment (6-mer frequency, TF over GST control)"
TCTTCT,"1.24 fold enrichment (6-mer frequency, TF over GST control)","1.29 fold enrichment (6-mer frequency, TF over GST control)","1.23 fold enrichment (6-mer frequency, TF over GST control)","1.16 fold enrichment (6-mer frequency, TF over GST control)","1.06 fold enrichment (6-mer frequency, TF over GST control)","1.19 fold enrichment (6-mer frequency, TF over GST control)","1.25 fold enrichment (6-mer frequency, TF over GST control)","1.29 fold enrichment (6-mer frequency, TF over GST control)"
